Eight compounds from PubChem BioAssay (NCI) can be followed below.

The structures appear in SMILES notation. Compounds without any hit were thinned out: in the full panel of roughly 83,000, 20% have a hit.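 A percent growth of 40 corresponds to 60% growth inhibition; 0 means no net growth; -100 means all cells died. Active threshold: below 10.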 Values without a mark were called inactive. The source made the active and inactive calls.

Test in all cases: NCI-60 one-dose screen, 48 h (100 = growth as untreated, 0 = no growth, -100 = all killed)
Conditions in all cases: 10 µM

The subject of test [1] is HCT-15 colon.
In test [2] the test system is HT29 colon.
Test [3] has as its system SNB-75 CNS.
Test [4] concerns SNB-19 CNS.
The subject of test [5] is U251 CNS.
Test [6] relates to PC-3 prostate.
The subject of test [7] is SK-MEL-5 melanoma.
For test [8], the system named is UACC-62 melanoma.
Test [9] relates to LOX IMVI melanoma.
Test [10] relates to SK-MEL-28 melanoma.
The test system of test [11] is EKVX NSCLC.
Test [12] deals with SN12C renal.
Test [13] has as its system UO-31 renal.
For test [14], the system named is TK-10 renal.
Test [15] relates to ACHN renal.
Test [16] has as its system CAKI-1 renal.
Test [17] has as its system A498 renal.
The subject of test [18] is CCRF-CEM leukemia.
Test [19] concerns MOLT-4 leukemia.
The subject of test [20] is SK-MEL-2 melanoma.

For `COc1cc2c3c(n(CCCNC(C)C)c(=O)c2cc1OC)-c1nc2c(cc1C3=O)OCO2`, the growth in test [1] is -87.9% (active); in test [2] it was -65.4% (active); in test [3] it was 78.6%; in test [4], 33.2%; in [5] it was -76.3% (active); in test [6], -66.1% (active). Also, the growth was 54.4% in test [7]; 22% in test [8]; -97.3% (active) in test [9]; 49.2% in test [10]; 87.6% in test [11]; -88.9% (active) in test [12]. Also, the growth was -97% (active) in test [13]; 97.2% in test [14]; 4.04% (active) in [15]; 13.7% in test [16]; 81.9% in test [17]; 5.05% (active) in test [18]. The growth in test [19] is -1.94% (active).

As to `COc1cc(/C=N/NC(=O)c2ccc3nc(-c4ccc(Cl)cc4)[nH]c3c2)cc(OC)c1OC`, the growth in test [1] was 55.7%; in test [2], -50.2% (active); in test [3], -47.5% (active); in test [4] it was -94.1% (active); in test [5], -86.6% (active); in [6], -41.6% (active). The growth in [7] was -82.6% (active); in test [8], -76.7% (active); in test [9], -81.1% (active); in [10], -87.9% (active); in [11] it was 9.25% (active); in [13], 58.9%. Besides, the growth in [14] is 37.4%; in [15], 30.1%; in test [16] it was 2.87% (active); in test [17] it was -31.1% (active); in test [18], -4.37% (active); in test [19], 3.96% (active).

As to `CN1CCN(c2ccc(Nc3nc(N4CCN(S(=O)(=O)c5ccc(F)cc5)CC4)c4sccc4n3)cc2)CC1`, the growth was -79.8% (active) in test [1]; -63.1% (active) in [2]; -97.9% (active) in test [3]; -98.1% (active) in test [4]; -98.5% (active) in test [5]; -18.4% (active) in [6]. The growth in [7] was -100% (active); in test [8] it was -93.3% (active); in test [9], -91.7% (active); in test [10], -95.4% (active); in test [11], -89.5% (active); in test [12] it was -86.4% (active). Moreover, the growth is -87.1% (active) in [13]; -77.9% (active) in [14]; -100% (active) in test [15]; -96.3% (active) in [16]; -94.3% (active) in [17]; -1.97% (active) in test [18].

Turning to `OCCCNc1oc(-c2ccccc2)nc1[P+](c1ccccc1)(c1ccccc1)c1ccccc1`, the growth in test [1] is 45.9%; in test [2], 6.51% (active); in test [3], -2.93% (active); in test [4] it was 4.56% (active); in [5], 13.7%; in test [6], 9.56% (active). The growth in test [7] was -100% (active); in test [8] it was -70.2% (active); in [9] it was -16.6% (active); in test [20], -34.1% (active); in test [11], 14.3%; in test [12], -0.273% (active). The growth in test [13] was 69.8%; in [14], 20.9%; in [15], 51%; in test [16] it was 58.6%; in test [17] it was 22.5%; in [18] it was 10.5%. In addition, the growth in [19] was 6.77% (active).

For the compound `CC(C)CCSc1nc(NC2CC2)c(C#N)c(-c2ccc(C(C)C)cc2)n1`, the growth was 106% in test [1]; 108% in test [2]; 111% in test [3]; 98.6% in test [4]; 106% in test [5]; 106% in [6]. Further, the growth in test [7] is 102%; in [8], 98.3%; in test [9], 100%; in test [10], 110%; in test [11] it was 96.5%; in test [12], 106%. For the same compound, the growth is 103% in test [13]; 99.4% in [14]; 108% in [15]; 99.3% in test [16]; 109% in [17]; 95.4% in [18]. The growth in test [19] is 98.9%.

Take `COc1ccc(C(=O)/C=C/c2cc(F)cc(C(F)(F)F)c2)cc1S(N)(=O)=O`: the growth was -77.9% (active) in [1]; -68.3% (active) in test [2]; 63.2% in test [3]; -92.6% (active) in [4]; -72.9% (active) in test [5]; -10.2% (active) in test [6]. Moreover, the growth in [7] was 3.71% (active); in test [8] it was -55.5% (active); in test [9], -91.3% (active); in [10] it was -68.4% (active); in [11], 7.02% (active); in test [12] it was -69.1% (active). For the same compound, the growth is -12.4% (active) in test [14]; -100% (active) in [15]; -85.7% (active) in [16]; 88.2% in test [17]; 4.86% (active) in [18]; 1.63% (active) in test [19].

`C=C(C)[C@@H]1CC[C@]2(C(=O)OC)CC[C@]3(C)[C@H](CC[C@@H]4[C@@]5(C)CC[C@H](N)C(C)(C)[C@@H]5CC[C@]43C)[C@@H]12`: the growth in test [1] was -97.2% (active); in [2] it was -70.6% (active); in test [3] it was -91.5% (active); in test [4], -99.3% (active); in test [5], -85.4% (active); in test [6] it was -28.2% (active). Besides, the growth in test [7] was -54.9% (active); in test [8], -97.9% (active); in test [9], -98.4% (active); in test [20] it was -75.3% (active); in test [11], -95.7% (active); in test [12] it was -92.8% (active). Further, the growth was -100% (active) in [13]; -87.8% (active) in test [14]; -100% (active) in [15]; -99.9% (active) in test [16]; -91.6% (active) in test [17]; -52.3% (active) in test [18].

As to `COc1ccc(-c2cc(C(=O)N=Nc3c(O)[nH]c4ccc(Br)cc34)c3ccccc3n2)cc1`, the growth in [1] was -60.8% (active); in test [2], -1.14% (active); in test [3], 108%; in test [4], -3.47% (active); in test [5], -67.7% (active); in [6], 23.1%. Besides, the growth in [7] is 84.8%; in test [8] it was 32.6%; in [9], -51.5% (active); in test [20], 122%; in test [11] it was 44.4%; in test [12], 5.56% (active). The growth in test [13] is 43.2%; in test [14], 97.8%; in test [15] it was 24.5%; in [16] it was 57.1%; in test [17] it was 143%; in test [18], 18.9%. Moreover, in [19], the growth was 4.15% (active).
